Reference: publication PMC4336329 (PLoS ONE, 2015)
Screen size: about 310,000 compounds; about 2,200 (0.71%) showed an effect of 50% or more. The effect is printed as a negative number. Shown is part of a subset that was picked to be rich in strong results.

The molecules below were run against human ether-à-go-go-related gene (hERG) potassium channel (human, UniProt Q12809) (assay: primary screen, population patch clamp on CHO cells stably expressing hERG; higher = less effect of the substance).
human ether-à-go-go-related gene (hERG) potassium channel, sequence (Q12809 whole entry, looked up): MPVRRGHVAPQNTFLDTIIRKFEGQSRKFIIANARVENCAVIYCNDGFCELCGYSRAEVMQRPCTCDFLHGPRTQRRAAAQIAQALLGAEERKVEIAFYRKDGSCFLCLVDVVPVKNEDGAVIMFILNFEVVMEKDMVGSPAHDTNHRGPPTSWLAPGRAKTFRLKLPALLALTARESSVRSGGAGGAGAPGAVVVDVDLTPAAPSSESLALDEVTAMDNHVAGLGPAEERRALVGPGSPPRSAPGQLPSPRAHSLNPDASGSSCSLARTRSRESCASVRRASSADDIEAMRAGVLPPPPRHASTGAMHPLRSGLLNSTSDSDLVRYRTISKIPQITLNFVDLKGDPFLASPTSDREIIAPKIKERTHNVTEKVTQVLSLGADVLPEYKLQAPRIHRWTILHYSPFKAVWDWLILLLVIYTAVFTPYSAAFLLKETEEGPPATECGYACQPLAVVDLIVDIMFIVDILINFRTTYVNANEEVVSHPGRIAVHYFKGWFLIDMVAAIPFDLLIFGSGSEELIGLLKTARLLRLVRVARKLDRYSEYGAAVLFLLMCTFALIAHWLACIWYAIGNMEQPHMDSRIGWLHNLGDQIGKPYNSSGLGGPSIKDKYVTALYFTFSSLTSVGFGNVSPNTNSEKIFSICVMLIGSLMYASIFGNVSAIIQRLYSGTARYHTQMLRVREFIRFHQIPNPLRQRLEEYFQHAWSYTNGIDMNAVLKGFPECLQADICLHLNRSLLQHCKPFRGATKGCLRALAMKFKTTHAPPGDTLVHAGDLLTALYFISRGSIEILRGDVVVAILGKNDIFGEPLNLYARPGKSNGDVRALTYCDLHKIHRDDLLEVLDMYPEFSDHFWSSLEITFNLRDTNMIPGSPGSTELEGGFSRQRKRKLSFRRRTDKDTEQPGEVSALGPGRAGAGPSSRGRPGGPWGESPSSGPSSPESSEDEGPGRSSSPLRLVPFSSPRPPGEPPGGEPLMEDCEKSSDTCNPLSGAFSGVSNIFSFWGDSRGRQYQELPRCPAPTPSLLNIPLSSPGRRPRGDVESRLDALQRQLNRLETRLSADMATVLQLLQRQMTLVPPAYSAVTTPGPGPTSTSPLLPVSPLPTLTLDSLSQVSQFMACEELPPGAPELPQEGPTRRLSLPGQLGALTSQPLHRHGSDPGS
In the case of `Fc1ccccc1NC(=S)N1CCOCC1`, the “hERG current change (%, negative = inhibition) at 1uM” value is reported as 12.2%.
`COc1cc(NC(=O)CCN2CCN(C/C=C/c3ccccc3)CC2)cc(OC)c1` was tested, and the “hERG current change (%, negative = inhibition) at 1uM” value was -36.8%.
`c1ccc(-c2cnnc(-c3ccccn3)n2)cc1` was tested, and the “hERG current change (%, negative = inhibition) at 1uM” value was 4.98%.
With `CC(=O)c1ccc(N2CCN(CC(O)COCc3ccco3)CC2)cc1` (stereo not shown) the “hERG current change (%, negative = inhibition) at 1uM” value was -29.3%.
In the case of `O=C(N/N=C\c1cccnc1)c1cc(-c2ccc(Cl)s2)[nH]n1`, the “hERG current change (%, negative = inhibition) at 1uM” value is reported as 8.22%.
`S=c1[nH]nc(-c2ccncc2)n1/N=C/c1cccc(Cl)c1` was tested, and the “hERG current change (%, negative = inhibition) at 1uM” value was 8.7%.
With `Cc1ccc(NCc2nnc(SCCN3CCCCC3)n2CC2CCCO2)c(C)c1` (stereo not shown) the “hERG current change (%, negative = inhibition) at 1uM” value was -10.7%.
For `COCCn1c(C)cc(C(=O)CSc2nncn2-c2ccccc2)c1C`, the “hERG current change (%, negative = inhibition) at 1uM” value was 8.85%.
For `Br.COC(=O)c1ccc(OCCN2C3=NCCN3c3ccccc32)cc1`, the “hERG current change (%, negative = inhibition) at 1uM” value was -56.5%.
With `CCS(=O)(=O)N1CCN(c2ccnc3cc(Cl)ccc23)CC1` the “hERG current change (%, negative = inhibition) at 1uM” value was -67.4%.
For `CCOC(=O)N1CCC(NC(=O)C2CCCN(Cc3nc(-c4cccc(C)c4)oc3C)C2)CC1` (stereo not shown), the “hERG current change (%, negative = inhibition) at 1uM” value was -24.2%.
For `CC(C)C[C@@H](CO)NC(=O)CC[C@H](NC(=O)OC(C)(C)C)C(=O)N(Cc1ccccc1)Cc1ccccc1`, the “hERG current change (%, negative = inhibition) at 1uM” value was 16%.
With `Cc1ccc(S(=O)(=O)c2cc3c(=O)n4cccc(C)c4nc3n(CC3CCCO3)c2=N)cc1C` (stereo not shown) the “hERG current change (%, negative = inhibition) at 1uM” value was 12.9%.
`N=c1c2c(-c3ccccc3)c(-c3ccccc3)n(Cc3ccco3)c2ncn1CCN1CCOCC1` was tested, and the “hERG current change (%, negative = inhibition) at 1uM” value was -72.3%.
In the case of `CC(C)Cc1ccc(C(C)C(N)=Nc2ccc(O)cc2)cc1.Cl` (stereo not shown), the “hERG current change (%, negative = inhibition) at 1uM” value is reported as -71.8%.
For `Cl.Clc1ccc(-c2ccc(CNCc3ccccn3)o2)cc1`, the “hERG current change (%, negative = inhibition) at 1uM” value was -5.94%.
`Cc1ccccc1N1CCN(CC(=O)Nc2ccccc2C(=O)NC2CC2)CC1` was tested, and the “hERG current change (%, negative = inhibition) at 1uM” value was -35.4%.
For `CCOC(=O)c1c(N2CCN(c3ccccc3)CC2)cc(C)nc1C.O=C([O-])C(=O)[O-]`, the “hERG current change (%, negative = inhibition) at 1uM” value was -69%.
In the case of `CCCN(C(=O)c1ccc(N(C)S(=O)(=O)c2ccc(C)cc2)cc1)C1CCS(=O)(=O)C1` (stereo not shown), the “hERG current change (%, negative = inhibition) at 1uM” value is reported as 14.8%.
With `COCCn1nnnc1C(c1ccccn1)N1CCN(c2cc(C)ccc2C)CC1.Cl` (stereo not shown) the “hERG current change (%, negative = inhibition) at 1uM” value was 9.25%.
For `CCCCN(C)CCCNC(=O)C1CCC(CNS(=O)(=O)c2c(C)cc(C)cc2C)CC1` (stereo not shown), the “hERG current change (%, negative = inhibition) at 1uM” value was -76.3%.
In the case of `O=C(COc1ccc([N+](=O)[O-])cc1)N1CCc2ccccc2C1`, the “hERG current change (%, negative = inhibition) at 1uM” value is reported as -15%.
`O=C(CCC1CCCCC1)NCCN1C2=NC[C@@H](Cc3ccccc3)N2C[C@H]1Cc1ccc(O)cc1` was tested, and the “hERG current change (%, negative = inhibition) at 1uM” value was -0.771%.
For `C/C(=N\Nc1nc2ccccc2[nH]1)c1cccs1`, the “hERG current change (%, negative = inhibition) at 1uM” value was -0.576%.
For `CC1(C(=O)NC(=S)N(Cc2ccccc2)c2ccccn2)CC1(Cl)Cl` (stereo not shown), the “hERG current change (%, negative = inhibition) at 1uM” value was 12.4%.
For `O=C1N=C(N2CCOCC2)S/C1=C/c1ccc(-c2ccc(F)cc2)o1`, the “hERG current change (%, negative = inhibition) at 1uM” value was 9.65%.
With `COc1ccc(CCN(C)Cc2ccc(OC)c(OCc3ccccc3)c2)cc1OC` the “hERG current change (%, negative = inhibition) at 1uM” value was -77%.
`COc1cc(NC(=O)CN(C)C2CCCCC2)c(C)cc1[N+](=O)[O-]` was tested, and the “hERG current change (%, negative = inhibition) at 1uM” value was 6.09%.
In the case of `CCN(CC)CCCNC(CC(=O)Nc1cccc([N+](=O)[O-])c1)C(=O)O` (stereo not shown), the “hERG current change (%, negative = inhibition) at 1uM” value is reported as 3.62%.
`CNC(C)Cc1ccccc1Sc1ccc(O)cc1.Cl` (stereo not shown) was tested, and the “hERG current change (%, negative = inhibition) at 1uM” value was -21.1%.
With `Cc1nccc2c1[nH]c1ccccc12` the “hERG current change (%, negative = inhibition) at 1uM” value was 10.2%.
In the case of `CCOC(=O)C1(CCc2ccccc2)CCN(Cc2ccc(OC)cc2)CC1`, the “hERG current change (%, negative = inhibition) at 1uM” value is reported as -86.9%.
In the case of `Cl.OC(COc1ccc(Br)cc1)CN1CCCC1` (stereo not shown), the “hERG current change (%, negative = inhibition) at 1uM” value is reported as 5.23%.
In the case of `CCOCC(=O)Nc1c(C(=O)N2CCN(c3ncccn3)CC2)oc2ccccc12`, the “hERG current change (%, negative = inhibition) at 1uM” value is reported as 5.42%.
`c1ccc2c(c1)CCN(c1nc(CN3CCOCC3)nc3sc4c(c13)CCCC4)C2` was tested, and the “hERG current change (%, negative = inhibition) at 1uM” value was 14.5%.
With `Cc1c(C(=O)N2CCN(CCc3ccccn3)CC2)oc2ccc(F)cc12` the “hERG current change (%, negative = inhibition) at 1uM” value was -61.3%.
In the case of `Cc1cc(C(=O)N2CC(C)CC(C)C2)n(-c2ccccc2)n1` (stereo not shown), the “hERG current change (%, negative = inhibition) at 1uM” value is reported as 16.6%.
In the case of `O=C(Oc1cccc([N+](=O)[O-])c1)C1CCN(C(=O)c2ccc(F)cc2)CC1`, the “hERG current change (%, negative = inhibition) at 1uM” value is reported as -3.31%.
For `Cc1cccc(NC(=O)Nc2ccc3c(c2)OCO3)n1`, the “hERG current change (%, negative = inhibition) at 1uM” value was 15.6%.
With `O=C(Oc1ccccc1O)c1cccc2ccccc12` the “hERG current change (%, negative = inhibition) at 1uM” value was 6.76%.
`CCOC(=O)C1(CCCc2ccccc2)CCN(C2CCCC2)CC1` was tested, and the “hERG current change (%, negative = inhibition) at 1uM” value was -66.1%.
In the case of `CCC(=O)n1nc(-c2ccc(Cl)cc2)nc1NCc1ccccc1`, the “hERG current change (%, negative = inhibition) at 1uM” value is reported as 8.9%.
In the case of `CC(=O)c1c(C)[nH]c(C(=O)OCc2ccc(F)cc2Cl)c1C`, the “hERG current change (%, negative = inhibition) at 1uM” value is reported as 10.6%.
For `O=C(Nc1ccccc1Cl)c1ccc(S(=O)(=O)NCC2CCCO2)cc1` (stereo not shown), the “hERG current change (%, negative = inhibition) at 1uM” value was -7.62%.
`COc1ccc(C(CNC(=O)c2ccc(C)o2)N2CCOCC2)cc1` (stereo not shown) was tested, and the “hERG current change (%, negative = inhibition) at 1uM” value was -1.5%.
For `CCN(CC)CCn1c(=N)n(CC(O)COc2cccc(C)c2)c2ccccc21.Cl` (stereo not shown), the “hERG current change (%, negative = inhibition) at 1uM” value was -22.1%.
With `CCC(C(=O)NN1C(=O)c2ccccc2C1=O)c1ccccc1` (stereo not shown) the “hERG current change (%, negative = inhibition) at 1uM” value was 13.8%.
For `CCOc1ccc(CN(C)CC(=O)NCc2ccccc2Cl)cc1`, the “hERG current change (%, negative = inhibition) at 1uM” value was -73.6%.
In the case of `Br.CC1(C(=O)CSc2n[nH]c(-c3ccccc3Cl)n2)CCC(=O)O1` (stereo not shown), the “hERG current change (%, negative = inhibition) at 1uM” value is reported as 8.24%.
With `O=C(CSc1nnc(-c2ccco2)o1)N1c2ccccc2CCc2ccccc21` the “hERG current change (%, negative = inhibition) at 1uM” value was 9.21%.
For `COc1ccc2[nH]c(C)c(C(=O)CN3CCN(C/C=C/c4ccccc4)CC3)c2c1`, the “hERG current change (%, negative = inhibition) at 1uM” value was 5.17%.
In the case of `CSc1sc(C(=O)Nc2ccc(F)cc2F)c2c1C=CCC2`, the “hERG current change (%, negative = inhibition) at 1uM” value is reported as 11.8%.
With `Cc1ccc(S(=O)(=O)N(CC(O)CN2CCOCC2)c2cccc([N+](=O)[O-])c2)cc1` (stereo not shown) the “hERG current change (%, negative = inhibition) at 1uM” value was 2.27%.
For `COc1cc(O)c(C(CCN2CCCC(C)C2)c2ccc(N(C)C)cc2)c(OC)c1` (stereo not shown), the “hERG current change (%, negative = inhibition) at 1uM” value was -9.72%.
`Cl.ClCCN1CCN(c2ccnc3cc(Cl)ccc23)CC1` was tested, and the “hERG current change (%, negative = inhibition) at 1uM” value was 7.03%.
`CC(=O)c1ccc2c(c1)OCCOCCOCCO2` was tested, and the “hERG current change (%, negative = inhibition) at 1uM” value was 12.3%.
For `COc1ccc2cc(C3(C)NC(=O)N(CC(=O)Nc4c(C)n(C)n(-c5ccccc5)c4=O)C3=O)ccc2c1` (stereo not shown), the “hERG current change (%, negative = inhibition) at 1uM” value was 0.395%.
With `Cc1cccnc1CN1CCN(Cc2nc(Cc3cccc(F)c3)no2)CC1` the “hERG current change (%, negative = inhibition) at 1uM” value was 6.2%.
For `CNc1nnc(-c2ccc(C)cc2)c2ccccc12`, the “hERG current change (%, negative = inhibition) at 1uM” value was -5.45%.
With `CC(=O)Nc1ccc(SC[C@H](c2ccccc2)N2CCN(CCc3ccccc3)CCC2=O)cc1` the “hERG current change (%, negative = inhibition) at 1uM” value was -56%.
For `O=[N+]([O-])c1cccc(/C=N/NC2=NCCCCC2)c1`, the “hERG current change (%, negative = inhibition) at 1uM” value was -70.9%.
